In ChEMBL document CHEMBL3433997, “St. Jude Leishmania screening dataset” (2016):

These compounds were tested against Glucose transporter (Leishmania mexicana) (UniProt O61059) (assay: ST_JUDE_LEISH: Cytotoxicity at 2uM final concentration against transgenic Leishmania Mexicana promastigotes LmGT2 that are glucose transport deficient and complemented with the L. Mexicana glucose transporter 2. Activity is measured by DNA content using SYBR green in vitro).
Type: functional
Work on `CN(CC1CCC(NC(=O)/C=C/c2ccc(Cl)c(Cl)c2)CC1)C1CCC(c2c[nH]c3ccccc23)CC1` (stereo not given) yielded an inhibition of 2.15%.
Compound `COC(=O)c1c(C#N)c(OC)cc(O)c1CSC[C@@H](CN1CCCCC1)Nc1nc(-c2ccc([N+](=O)[O-])cc2)cs1` has an inhibition of 0.57%.
`CNC(=O)CSc1nnc(-c2ccc(C)cc2)c(-c2ccc(C)cc2)n1` was tested, and the inhibition was 1.88%.
With `O=C(NCc1cccc2ccccc12)C(c1cc2ccccc2o1)N1CCN(C(c2ccccc2)c2ccccc2)CC1` (stereo not given) the inhibition was -2.97%.
Work on `CN1CCCC(CN2CCN(Cc3cccc(-c4csc(-c5nc6ccccc6[nH]5)c4)c3)CC2)C1` (stereo not given) yielded an inhibition of 1.91%.
`O=C(N[C@@H](Cc1ccccc1)C(=O)NC1CCCCCC1)c1ccc(O)c(-c2cccc(C(F)(F)F)c2)c1` was tested, and the inhibition was 0.57%.
Work on `CC(C)(C)C(=O)Oc1ccc(CC2NCCc3cc(OC(=O)C(C)(C)C)c(OC(=O)C(C)(C)C)cc32)cc1OC(=O)C(C)(C)C` (stereo not given) yielded an inhibition of 7.65%.
`CCCCNCc1ccc(-c2nc(CN(Cc3ccc(Cl)c(Cl)c3)S(=O)(=O)c3ccc(NC(C)=O)cc3)cs2)cc1` was tested, and the inhibition was 2.51%.
For `N=C1C=C(N)C(=O)c2ccccc21`, the inhibition was 94.2%.
With `CS(=O)(=O)CCNCc1nc(-c2ccc3ncnc(Nc4ccc(OCc5cccc(F)c5)c(Cl)c4)c3c2)cs1` the inhibition was -1.62%.
For `Cc1[nH]c(C)c(-c2ccc(-c3ccc(OCC(F)(F)F)cc3)nc2)c(=O)c1Cl`, the inhibition was 6.06%.
In the case of `Cc1cc(CNCC2CCC(CNCCCc3ccccc3)CC2)ccc1O` (stereo not given), the inhibition was 7.65%.
With `CN(C)c1ccc(/C=C2\S/C(=N\c3ccccc3)N(c3ccccc3)C2=O)cc1[N+](=O)[O-]` the inhibition was -0.79%.
`CC(=O)N(C)c1cccc(C(=O)Nc2ccc(-c3cccc(-c4nc5cc(C(F)(F)F)ccc5[nH]4)c3)cc2)c1` showed an inhibition of 9.62%.
`O=C(NCCCCCN1CCC(c2c[nH]c3ccccc23)CC1)c1ccc(Cl)c(Cl)c1` showed an inhibition of 2.52%.
With `COc1ccc2nccc([C@H](O)CN3CCC(NCc4ccc5c(c4C)OCCO5)CC3)c2n1` the inhibition was 69.1%.
`CCC1N=C(N)N=C(N)N1OCCCOc1c(Cl)cc(Cl)cc1Cl` (stereo not given) showed an inhibition of 3.44%.
Work on `CN1CCN=C1c1ccc(NC(=O)Nc2ccc(C3=NCCN3C)cc2)cc1` yielded an inhibition of 5.87%.
`COc1cc2c(cc1NC(=O)CN1CCN(C(=O)c3ccco3)CC1)oc1ccccc12` showed an inhibition of -0.96%.
Compound `COc1ccc(C=NN=c2cc(C)[nH]c3c(C)cccc23)c2ccccc12` has an inhibition of 5.67%.
In the case of `O=C(c1ccc(F)cc1)N1CCOC(CCN2CCC(c3ccccc3)CC2)(c2ccc(Cl)c(Cl)c2)C1` (stereo not given), the inhibition was 5.2%.
`CCCCCCOc1ccc(/C(N)=N\Cc2ccccc2)c2c1CCCC2` gave an inhibition of 0.11%.
With `COc1ccc2c(c1)[nH]c1c(/C=C/c3ccc([N+](=O)[O-])cc3)nccc12` the inhibition was 3.6%.
`CC(C)c1ccc(NC(=O)c2cccc(CN3CCCN(CC4CCCCC4)CC3)c2)cc1` gave an inhibition of 9.65%.
`COc1cccc2cc(C(=O)N[C@@H](CC(C)C)C(=O)N[C@H](/C=N/N3C(=O)CN(Cc4ccccc4)C3=O)CCc3ccccc3)oc12` showed an inhibition of 6.11%.
Work on `Cc1nc(N)nc(N)c1-c1ccc(Br)c(Br)c1` yielded an inhibition of 3.4%.
Compound `N=C(N)Nc1nc(-c2cccc(NC(=O)NCc3ccc(OC(F)(F)F)cc3)c2)cs1` has an inhibition of 0.07%.
`O=[N+]([O-])c1ccc(N2CCCN(C(=S)Nc3ccc(F)cc3Br)CC2)nc1` showed an inhibition of 1.29%.
Compound `COc1ccccc1OCCN(CC(O)COc1cccc2[nH]c3ccccc3c12)CC(O)COc1cccc2[nH]c3ccccc3c12` (stereo not given) has an inhibition of 2.35%.
`O=c1c(Br)ccccc1Br` gave an inhibition of 2.97%.
`CNC(=N)c1ccc(NC(=O)c2ccc(C(=O)Nc3ccc(C(=N)NC)cc3)cc2)cc1` gave an inhibition of 1.84%.
Compound `CC(C)c1sc(N2CCN(C)CC2)nc1C(=O)NCCc1cccc(Cl)c1` has an inhibition of 3.93%.
With `Cc1cccc(Nc2nc(N)c3ccccc3n2)c1` the inhibition was 5.71%.
For `COc1ccc(-c2cc3ncn(CC(=O)N4CCN(c5cccc(OC)c5)CC4)c(=O)c3s2)cc1`, the inhibition was 2.45%.
`Cc1[nH]c(C)c(-c2ccc(CCc3ccc(F)cc3F)cc2)c(=O)c1Cl` gave an inhibition of -0.68%.
`CCn1c(-c2nonc2N)nc2c(-c3ccccc3)ncc(OCCCCNCCc3ncc[nH]3)c21` showed an inhibition of -0.64%.
`CN1CCC(N2CCN(Cc3ccc(-c4ccc(-c5nc6ccccc6[nH]5)s4)cc3)CC2)CC1` was tested, and the inhibition was 5.9%.
In the case of `CC(C)(C)c1ccc(CN2CCC(CNC(=O)c3cc(-c4ccccc4C(F)(F)F)cs3)C2)cc1` (stereo not given), the inhibition was 1.21%.
`CNC(=O)c1ccccc1Nc1nc(Nc2cccnc2)ncc1C` gave an inhibition of -0.69%.
`FC(F)(F)c1cccc(C=NNc2nc3ccccc3[nH]2)c1` was tested, and the inhibition was 5.13%.
